Compound activity: PubChem, National Center for Advancing Translational Sciences (NCATS)
TDP1 cell CPT: qHTS for Inhibitors of human tyrosyl-DNA phosphodiesterase 1 (TDP1): qHTS in cells in presence of CPT; chicken DT40 Tdp1-/-;hTDP1 cells + 20 nM CPT, ATP luminescence, 48 h; Potency, µM (doses to about 46.2 µM), usual class: inhibitors; actives 12% (n = 420,000); note: nearly all actives have a fitted effect of over 55% in size
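Cell growth measured by CellTiter-Glo luminescence after a minimum 48 h, 37 C compound exposure with 20 nM CPT in Tdp1-knockout DT40 cells stably expressing hTDP1, seeded 400/well; qHTS titration format.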
DT40 TDP1 no CPT: qHTS for Inhibitors of human tyrosyl-DNA phosphodiesterase 1 (TDP1): qHTS in cells in absence of CPT; DT40 Tdp1-/- hTDP1 cells, no CPT, ATP luminescence, 48 h; Potency, µM (series often up to 46.2 µM), most hits filed as inhibitors; actives 15% (n = 420,000); note: nearly all actives have a fitted effect of over 55% in size
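Chicken DT40 Tdp1-/- cells stably complemented with human TDP1 were seeded at 400 cells/well with DMSO in place of 20 nM camptothecin. After compound pinning, cells grew at least 48 hr at 37 °C; viability read by CellTiter-Glo luminescence.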
ELG1 DNA repair: qHTS screen for small molecules that inhibit ELG1-dependent DNA repair in human embryonic kidney (HEK293T) cells expressing luciferase-tagged ELG1 | HEK293T ELG1-luciferase reporter, luminescence, 16 h; DNA damage induced by 5-fluorouridine | Potency, µM (top dose mostly 46.1 µM), hits mostly inhibitors | actives 2.3% (n = 330,000); note: nearly all actives have a fitted effect of over 55% in size
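HEK293T cells expressing luciferase-tagged ELG1 (2,000/well) received 5-Fluorouridine plus compound or DMSO for 16 hr at 37 °C. Luciferase was read by ONE-Glo luminescence after 30 min at room temperature.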
Gal4-VP16 FLuc: VP16 counterscreen qHTS for inhibitors of ROR gamma transcriptional activity; Drosophila S2 Gal4-VP16 UAS-luciferase, luminescence, 20 h; Potency, µM (top dose mostly 53.6 µM), usual class: inhibitors; actives 3.5% (n = 310,000);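 note: Gal4-VP16 expression switched on by copper sulfate through the metallothionein promoter; nearly all actives have a fitted effect of over 50% in size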
IL1B secr inh: qHTS for Inhibitors of Inflammasome Signaling: IL-1-beta AlphaLISA Primary Screen. THP-1 LPS/ATP IL-1B secretion, AlphaLISA, 16 h; stronger effect = lower value. activity change, % at 57.5 µM. actives 4.7% (n = 360,000). AID 743279, 2014; in the data active = activity change below about -50%; inconclusive = mostly about -30% to -49%
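Secreted IL-1B measured by AlphaLISA bead assay after 16 h compound exposure of THP-1 cells; compounds (final up to 57.5 uM) added 1 h before LPS (250 ng/mL) and ATP (1.25 mM) stimulation; lower signal means less secretion.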
RORgamma inh: qHTS for inhibitors of ROR gamma transcriptional activity. Potency, µM (titrated, usually from 53.6 µM), hits mostly inhibitors. actives 5.4% (n = 310,000). Nuclear receptor ROR-gamma (Mus musculus), P51450. Drosophila S2 Gal4-RORgamma UAS-luciferase reporter, 20 h; note: nearly all actives have a fitted effect of over 60% in size
Target sequence (P51450 whole entry, looked up, the tested form may be a part): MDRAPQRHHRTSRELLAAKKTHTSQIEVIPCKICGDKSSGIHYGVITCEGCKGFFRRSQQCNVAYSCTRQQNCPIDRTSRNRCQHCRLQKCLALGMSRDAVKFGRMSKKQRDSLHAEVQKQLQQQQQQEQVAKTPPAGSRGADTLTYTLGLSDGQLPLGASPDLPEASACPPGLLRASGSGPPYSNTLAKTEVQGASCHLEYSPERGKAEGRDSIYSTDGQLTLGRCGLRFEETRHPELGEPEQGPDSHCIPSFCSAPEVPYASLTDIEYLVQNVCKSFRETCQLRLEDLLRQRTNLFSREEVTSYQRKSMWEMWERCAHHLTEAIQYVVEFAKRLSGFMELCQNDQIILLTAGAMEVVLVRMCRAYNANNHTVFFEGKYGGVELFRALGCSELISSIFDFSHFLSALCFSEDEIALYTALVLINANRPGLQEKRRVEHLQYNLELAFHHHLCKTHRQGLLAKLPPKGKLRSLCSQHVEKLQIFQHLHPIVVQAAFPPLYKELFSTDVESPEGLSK
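Compounds are pin-transferred onto Drosophila Schneider cells expressing a copper-inducible Gal4–ROR gamma transactivation domain fusion. After 1 hr, copper sulfate is added to 700 uM final; luciferase is read 20 hr later.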
Of the large screens only hits and unclear results are named; the others gave an inactive call. Only some compounds are listed: those with a hit (about 21% of all), similar ones and a draw of the others. Unless noted, calls come from the whole dose curve; as a rule, active = well fitted curve in the direction sought with a large enough effect; inconclusive = small, poorly fitted or top-dose-only effect, or another doubt; inactive = no such curve, though single readings can be large; an effect the other way counts as inactive or inconclusive.

CCSc1cc(C2C(C#N)=C(N)Oc3n[nH]c(C)c32)c(C)o1 (stereo unspecified)	TDP1 cell CPT inconclusive, DT40 TDP1 no CPT 16µM, ELG1 DNA repair inconclusive, Gal4-VP16 FLuc inconclusive, IL1B secr inh -97, RORgamma inh 11µM
COc1ccc(N2C(=O)NC(=O)/C(=C/c3ccc([N+](=O)[O-])s3)C2=O)cc1	TDP1 cell CPT 15µM, DT40 TDP1 no CPT 6.5µM
COc1cccc(CNCCc2ccc(F)cc2)c1	TDP1 cell CPT inconclusive, DT40 TDP1 no CPT inconclusive
C[n+]1ccc(-c2ccccc2)c2ccccc21	TDP1 cell CPT 2.31µM, DT40 TDP1 no CPT 2.59µM (no result: Gal4-VP16 FLuc, RORgamma inh)
CCNC(=O)C1CCCN(Cc2ccc3ccccc3c2Br)CC1 (stereo unspecified)	TDP1 cell CPT inconclusive, DT40 TDP1 no CPT inconclusive (no result: ELG1 DNA repair, Gal4-VP16 FLuc, RORgamma inh)
CCC[N+]12CCC(CC1)C(=C(c1ccccc1)c1ccccc1)C2	TDP1 cell CPT 15µM, DT40 TDP1 no CPT 21µM, Gal4-VP16 FLuc inconclusive
O=c1c2ccccc2[nH]c(=S)n1-c1ccc2c(c1)OCO2	Gal4-VP16 FLuc 10µM, RORgamma inh 2.8µM
C[C@@H](N)[C@@H](O)c1ccccc1	none (no result: ELG1 DNA repair, Gal4-VP16 FLuc, IL1B secr inh, RORgamma inh)
O=S(=O)(c1cccc2ccccc12)N1Cc2ccccc2-n2nncc2C1	TDP1 cell CPT 23.1µM, DT40 TDP1 no CPT 11.6µM (no result: ELG1 DNA repair, Gal4-VP16 FLuc, RORgamma inh)
O=C1NC(=O)N(c2ccccc2)C(=O)/C1=C\c1ccccc1[N+](=O)[O-]	TDP1 cell CPT 23µM, ELG1 DNA repair inconclusive
O=C(c1ccc(F)c([N+](=O)[O-])c1)N1CC2CC(C1)c1cccc(=O)n1C2 (stereo unspecified)	DT40 TDP1 no CPT inconclusive, IL1B secr inh -52
COc1ccc(CNC(=O)c2ccc(C(C)C)cc2)cc1	ELG1 DNA repair inconclusive
O=c1c2ccccc2nc(-c2ccc(Cl)cc2Cl)n1-c1nccs1	TDP1 cell CPT inconclusive, DT40 TDP1 no CPT 13µM
O=C(c1ccc2c(c1)N(Cc1c(F)cccc1Cl)C(=O)c1ccccc1S2)N1CCC2(CC1)OCCO2	TDP1 cell CPT inconclusive, DT40 TDP1 no CPT 23µM (no result: ELG1 DNA repair, Gal4-VP16 FLuc, IL1B secr inh, RORgamma inh)
Cc1cc(=O)[nH]c(CCl)n1	TDP1 cell CPT inconclusive, DT40 TDP1 no CPT inconclusive
C/C(=N\OC(=O)NC(C)C)c1sc(-c2ccc(Cl)cc2)nc1C	TDP1 cell CPT inconclusive, DT40 TDP1 no CPT 18.4µM, ELG1 DNA repair inconclusive
Cc1nc2cnc(N3CCNCC3)nc2n(C)c1=O	none (no result: ELG1 DNA repair, IL1B secr inh)
CC#C[C@]1(O)CC[C@H]2C3C=C(C)C4=CC(=O)C=C[C@]4(C)[C@H]3[C@@H](O)C[C@@]21C (stereo partly specified)	none (no result: TDP1 cell CPT, DT40 TDP1 no CPT, ELG1 DNA repair, IL1B secr inh)
CCOc1ccc2nc(NC(=O)c3cccn(Cc4ccccc4Cl)c3=O)sc2c1	none (no result: ELG1 DNA repair, Gal4-VP16 FLuc, IL1B secr inh, RORgamma inh)
O=C(NCc1ccccc1)c1cccc(Nc2nc3ccccc3n3nnnc23)c1	TDP1 cell CPT 20.6µM, DT40 TDP1 no CPT 14.6µM (no result: ELG1 DNA repair, Gal4-VP16 FLuc, IL1B secr inh, RORgamma inh)
COc1ccc(-n2c(SC)nc3ccccc3c2=O)cc1	TDP1 cell CPT 14.6µM, DT40 TDP1 no CPT 18.4µM
O=C(NC(=S)N1C[C@H]2C[C@H](C1)c1cccc(=O)n1C2)c1ccc(Cl)cc1Cl	RORgamma inh 10µM
N#CCn1c(CCl)nc2ccccc2c1=O	TDP1 cell CPT 4.6µM, DT40 TDP1 no CPT 2.6µM, IL1B secr inh -56
COc1ccc(CC2NCCc3cc(OC)c(OC)cc32)cc1OC (stereo unspecified)	none (no result: TDP1 cell CPT, DT40 TDP1 no CPT, ELG1 DNA repair, IL1B secr inh)
CCc1ccc(C(=O)NCc2ccc(Cl)cc2Cl)cc1	IL1B secr inh -52.5, RORgamma inh inconclusive
COC(=O)c1c(C)n(Cc2ccccc2)c2ccc(O)cc12	none
COc1ccc(N2C(=O)NC(=O)/C(=C/c3ccc(N4CCOCC4)cc3)C2=O)cc1	none (no result: TDP1 cell CPT, DT40 TDP1 no CPT, IL1B secr inh)
CCN(c1ccccc1)S(=O)(=O)c1ccc(C(=O)NC2CCCCC2)cc1	TDP1 cell CPT inconclusive, DT40 TDP1 no CPT 16µM (no result: ELG1 DNA repair, Gal4-VP16 FLuc, RORgamma inh)
CC(C)(C)C(=O)NC1CCSC1=O (stereo unspecified)	none (no result: TDP1 cell CPT, DT40 TDP1 no CPT, IL1B secr inh)
